BAZ2B block: blocks human BAZ2B | Q9UIF8 | AlphaScreen BAZ2B-H3K14Ac peptide displacement | Potency, µM (highest dose often 114 µM), without a hit: at the top dose activity change, negative = inhibition, actives largely listed as inhibitors | 4.4% of 360,000 active | AID 504333; further: potency means the concentration at half of the fitted maximal effect; on the % scale 0 is the no-effect control and ±100 the full control effect; nearly all actives have a fitted effect of over 60% in size
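Multi-concentration screen (max 110 uM) measuring displacement of acetylated histone H3 peptide from BAZ2B by AlphaScreen, using 50 nM protein, 50 nM peptide and 10 ug/mL streptavidin donor plus Ni-chelate acceptor beads.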
VDR inh: blocks the human vitamin D receptor | P11473 | VDR-SRC2-3 peptide fluorescence polarization, 2 h | Potency, µM, without a hit: max response, negative = inhibition, usual class: inhibitors | 0.93% of 400,000 active | AID 504847; further: potency means the concentration at half of the fitted maximal effect; on the % scale 0 is the no-effect control and ±100 the full control effect
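Fluorescence polarization assay of small-molecule disruption of VDR binding to coregulator peptide SRC2-3. Compounds and controls pin-transferred, then read after 2 h incubation at ambient room temperature.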
HP1b chromo inh: blocks HP1-beta chromodomain binding to methylated histone tails. 0.56% of 390,000 active. P83916. Potency, µM (highest dose often 114 µM), for the others: at the highest dose activity change, negative = inhibition, actives largely listed as inhibitors. AlphaScreen HP1-beta / biotin-H3K9me3 peptide binding. AID 540317; further: potency means the concentration at half of the fitted maximal effect; nearly all actives have a fitted effect of over 70% in size
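HP1-beta protein (50 nM final) preincubated 30 min at room temperature with biotinylated H3(1-18)K9me3 peptide (50 nM) in PBS pH 7.4, 0.01% Tween-20, then compound added for 30 min. AlphaScreen streptavidin donor/nickel chelate acceptor beads (10 ug/mL final), 30 min dark, luminescence read.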
PLK1 PBD inh: PLK1 (human) polo-box domain binding inhibition. P53350. Plk1 PBD binding of FITC phosphopeptide, fluorescence polarization. Potency, µM, for the others: max response, negative = inhibition, actives largely listed as inhibitors. 2.8% of 360,000 active. AID 720504; further: potency means the concentration at half of the fitted maximal effect; series mostly up to about 57 µM; on the % scale 0 is the no-effect control and ±100 the full control effect; nearly all actives have a fitted effect of over 65% in size
L3MBTL1 block: blocks human L3MBTL1 | Potency, µM (doses to about 57.1 µM), without a hit: at the highest dose activity, negative = inhibition, usual class: inhibitors | AlphaScreen L3MBTL1–H3K9me1 peptide binding | 0.66% of 230,000 active; further: potency means the concentration at half of the fitted maximal effect; on the % scale 0 is the no-effect control and ±100 the full control effect; nearly all actives have a fitted effect of over 60% in size
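First, the protein-peptide complex forms for 30 min at room temperature (L3MBTL1 50 nM, biotinylated H3K9me1 peptide 75 nM). Next, compounds are pin-transferred and incubated 30 min. Finally, AlphaScreen beads are added and read after 30 min.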
JMJD2A Tudor inh: JMJD2A Tudor domain (human) inhibition | O75164 | AlphaScreen JMJD2A-Tudor / H3K4me3 peptide binding | Potency, µM (top dose mostly 114 µM), without a hit: at the highest dose activity change, negative = inhibition, actives largely listed as inhibitors | 4.4% of 390,000 active | AID 504339; further: potency means the concentration at half of the fitted maximal effect; on the % scale 0 is the no-effect control and ±100 the full control effect; nearly all actives have a fitted effect of over 50% in size
Target sequence (O75164 whole entry, looked up, the tested form may be a part): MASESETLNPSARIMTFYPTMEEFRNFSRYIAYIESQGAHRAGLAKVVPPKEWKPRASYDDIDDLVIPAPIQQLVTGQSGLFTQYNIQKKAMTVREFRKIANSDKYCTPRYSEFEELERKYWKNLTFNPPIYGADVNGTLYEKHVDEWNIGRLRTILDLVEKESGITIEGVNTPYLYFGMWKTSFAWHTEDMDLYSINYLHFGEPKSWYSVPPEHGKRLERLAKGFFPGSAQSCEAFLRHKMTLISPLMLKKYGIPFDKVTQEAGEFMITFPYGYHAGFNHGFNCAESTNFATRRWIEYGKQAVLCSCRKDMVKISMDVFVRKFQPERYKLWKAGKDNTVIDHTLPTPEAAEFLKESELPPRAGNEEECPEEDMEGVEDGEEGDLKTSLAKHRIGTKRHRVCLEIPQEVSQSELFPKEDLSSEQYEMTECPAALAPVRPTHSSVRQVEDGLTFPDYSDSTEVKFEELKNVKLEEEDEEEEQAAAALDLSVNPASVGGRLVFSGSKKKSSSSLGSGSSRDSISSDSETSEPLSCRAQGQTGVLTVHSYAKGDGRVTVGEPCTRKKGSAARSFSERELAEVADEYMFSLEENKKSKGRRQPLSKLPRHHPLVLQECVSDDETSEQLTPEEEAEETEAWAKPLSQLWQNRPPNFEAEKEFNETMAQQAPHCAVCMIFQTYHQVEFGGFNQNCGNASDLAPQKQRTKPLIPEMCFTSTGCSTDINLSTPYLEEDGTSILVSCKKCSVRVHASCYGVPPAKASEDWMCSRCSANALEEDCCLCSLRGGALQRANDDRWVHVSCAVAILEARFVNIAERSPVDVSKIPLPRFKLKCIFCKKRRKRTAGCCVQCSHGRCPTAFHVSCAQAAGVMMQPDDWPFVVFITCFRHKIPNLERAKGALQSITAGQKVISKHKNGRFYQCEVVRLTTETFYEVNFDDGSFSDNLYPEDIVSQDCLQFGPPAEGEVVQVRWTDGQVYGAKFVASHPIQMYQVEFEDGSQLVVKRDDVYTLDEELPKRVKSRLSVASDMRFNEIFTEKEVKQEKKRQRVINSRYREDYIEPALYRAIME
JMJD2E inh: confirmation of inhibitors of human JMJD2E demethylase; Recombinant JMJD2E, FDH-coupled NADH fluorescence (FDH is formaldehyde dehydrogenase); shares compounds with JMJD2A Tudor inh; AID 2677; Potency, µM (titrated, usually from 56.8 µM), without a hit: at the top dose activity change, negative = inhibition, actives largely listed as inhibitors; 93% of 140 active
FDH inh: FDH (Pseudomonas putida) inhibition counter-screen; shares compounds with JMJD2A Tudor inh; FDH enzyme assay, NADH fluorescence kinetic; Potency, µM (doses to about 56.7 µM), for the others: top-dose activity, negative = inhibition, usual class: inhibitors; 10% of 140 active; AID 2680
G9a confirm: inhibits human G9a histone lysine methyltransferase, hit confirmation; shares compounds with JMJD2A Tudor inh; G9a H3K9 monomethylation, AlphaScreen, 2 h; Potency, µM, hits mostly inhibitors; 89% of 370 active; AID 588344; further: potency means the concentration at half of the fitted maximal effect; nearly all actives have a fitted effect of over 65% in size
RGS4 confirm: confirmation of human RGS4 inhibitors; Potency, µM, actives largely listed as inhibitors; RGS4 GAP activity, Transcreener GDP fluorescence polarization; shares compounds with JMJD2A Tudor inh; 80% of 25 active
* = called active by the depositor; ? = inconclusive; · = no result shown; [ ] = remark or other dose. Hits are enriched below; roughly 6.9% of the tested compounds scored in any of these assays. The call rests on the fitted dose curve; in most records, active means well fitted curve in the direction sought with a large enough effect; inconclusive means small, poorly fitted or top-dose-only effect, or another doubt; inactive means no such curve, though single readings can be large; an effect the other way counts as inactive or inconclusive.

SMILES | BAZ2B block | VDR inh | HP1b chromo inh | PLK1 PBD inh | L3MBTL1 block | JMJD2A Tudor inh | G9a confirm | others
c1ccc2c(NC3CC3)nc(-c3ccoc3)nc2c1 | · | ? | · | · | · | · | · | RGS4 confirm=?
COc1ccc(Cn2c(CNS(=O)(=O)c3ccc(Cl)s3)nc3cccnc32)cc1 | -3% | 7% | 35%[57 µM] | · | · | 0% | ·
Cn1c(SCC(=O)NC(C)(C)C)nnc1-c1cccc(NC(=O)c2ccccc2F)c1 | 7% | 5% | 16% | -5% | · | ? | 1.4*
Cc1cc(/C=N/NC(N)=S)c(C)n1-c1ccc(Cl)c(Cl)c1 | -7% | -20% | 3% | -11% | ? | ? | ·
O=C(CC1Sc2ncnn2C1=O)Nc1ccc(Cl)cc1 (stereo not drawn) | -33% | -4% | -19% | -22% | -4% | ? | ? | JMJD2E inh=2µM*;FDH inh=0.25µM*
CCOc1cc(/C=N/Nc2ccccc2Cl)ccc1OCC(=O)O | ? | -13% | ? | -16% | ? | -26% | ·
CN(C)c1ccc(NC(=O)CN2CCN(S(=O)(=O)c3cc(Cl)ccc3Cl)CC2)cc1 | 35µM* | ? | ? | -7% | · | ? | 4.5*
Cn1c(SCC(=O)Nc2ccc3c(c2)oc2ccccc23)nnc1-c1ccccc1 | 1% | -12% | -2% | -1% | · | ? | 7.1*
Cc1nc2ccc(NS(=O)(=O)c3ccc4c(c3)OCCO4)cc2s1 | -15% | -10% | 30% | -6% | · | -4% | ·
CCC(=O)C1=C(c2cccc([N+](=O)[O-])c2)N(C(=O)CC)n2c(nnc2C2CCCCC2)S1 | -31% | 6% | 14% | · | · | -17% | ·
CCN(Cc1ccccc1)Cc1c(O)ccc2c(=O)c(-c3ccccc3)c(C(F)(F)F)oc12 | -6% | 20% | 86% | · | · | 3% | 45*
COC(=O)c1ccccc1NC(=O)Cn1c(SC)c(F)cnc1=O | -1% | 12% | 38% | -1% | · | -4% | 8.9*
CCOC(=O)c1ccc(NC(=O)CC2Sc3ncnn3C2=O)cc1 (stereo not drawn) | -12% | 1% | ? | ? | -6% | 7.9µM* | 0.56* | JMJD2E inh=2µM*;FDH inh=0.16µM*
COc1ccc(-c2nnc(SCC(=O)Oc3cccc(C)c3C)o2)cc1 | -27% | 10% | 13% | · | · | -20% | ·
Cc1ccc(CNC(=O)CN2C(=O)COc3ccc(S(=O)(=O)N4CCC(C)CC4)cc32)cc1 | 0% | 2% | 41% | · | · | -5% | ?
COc1cccc(C(=O)N2CCN(Cc3ccco3)CC2)c1OC | -37% | 11% | ? | -16% | 3% | ? | ·
C=CCC(NCc1ccco1)c1ccc(OC)cc1OC (stereo not drawn) | 6% | · | · | · | · | · | ·
Nn1c(SCC(=O)Nc2cccnc2Cl)nnc1-c1ccccc1 | 7% | 79µM* | ? | 4.7µM* | 3% | 20µM* | 0.8*
COc1ccc(Cl)cc1NC(=O)c1cc(C)nc2c1c(C)nn2-c1ccccc1 | 18%[57.1 µM] | 9% | 39% | · | · | -12% | ·
CCC(=O)N(C)C[C@H]1Oc2ncc(C#Cc3ccncc3)cc2C(=O)N([C@@H](C)CO)C[C@@H]1C | · | · | · | -13% | · | · | ·
CCCOc1ccc(C(=O)Nc2ccc(N(C)C)cc2)cc1 | -30% | 2% | 12% | -2% | · | -27% | 1*
O=C(Cc1ccc(F)cc1)Nc1cccc2cccnc12 | 12% | 0% | 55% | -19% | 15% | 29% | ·
O=C(C1CCCO1)N1CCN(Cc2c(O)ccc3ccccc23)CC1 (stereo not drawn) | 5% | 50µM* | -32% | 12µM* | · | 79µM* | 0.36*
Cc1ccccc1-c1noc(-c2ccc(NCc3ccco3)c([N+](=O)[O-])c2)n1 | -4% | 10% | 36% | · | · | ? | ·
COc1ccc2c(CNCCc3ccccc3)c(C(=O)O)n(Cc3cccc(F)c3)c2c1 | -34% | 8% | -15% | · | · | ? | ·
SMILES | BAZ2B block | VDR inh | HP1b chromo inh | PLK1 PBD inh | L3MBTL1 block | JMJD2A Tudor inh | G9a confirm | others
CC(C)CC(=O)Nc1ccc(C(=O)COC(=O)C2CCC2)cc1 | -12% | -3% | 32% | -16% | · | -2% | ·
COc1ccc(NC(=O)CC2Sc3ncnn3C2=O)cc1 (stereo not drawn) | 4% | -19% | 2% | ? | 11% | ? | 0.63* | JMJD2E inh=3.2µM*;FDH inh=0.28µM*
N#CCCN(Cc1ccccc1)C(=O)c1nccnc1C(=O)O | ? | -8% | 50% | -26% | · | ? | ·
CCCCOC(=O)Nc1ccc(N(C)C)cc1 | 40µM* | -1% | ? | -8% | -18% | 79µM* | 1.6*
O=C(CN1CCN(c2ccc(F)cc2)CC1)N1CCC(Cc2ccccc2)CC1 | 35µM* | -4% | ? | -2% | · | 11µM* | 16*
Cc1cc2n(n1)SC(Nc1cccc3ccccc13)N2 (stereo not drawn) | -2% | -11% | -6% | -19% | -11% | 50µM* | 0.71*
c1ccc(-c2ccc(N3CCCC4(CCNCC4)C3)cc2)cc1 | · | ? | · | · | · | · | · | RGS4 confirm=27*
O=C(O)CCC(=O)Nc1cc(C(F)(F)F)cc(C(F)(F)F)c1 | 1% | -16% | 46% | 1% | 9% | 4% | ·
CN(C)c1ccc(NC(=O)CCSc2nc(-c3ccco3)cc(C(F)(F)F)n2)cc1 | ? | -17% | -3% | · | · | ? | 1.3*
CCOC(=O)c1ccccc1NC(=O)N1CCC(CN2CCCCC2)CC1 | -1% | 19% | 21% | · | · | -13% | ·
Oc1c(C(Nc2nccs2)c2ccc(C(F)(F)F)cc2)ccc2cccnc12 (stereo not drawn) | 10% | -19% | 10% | -14% | · | 45µM* | · | JMJD2E inh=22µM*;FDH inh=-26%
c1cncc(-c2nc(-c3ccco3)cs2)c1 | ? | -14% | 6% | -16% | · | ? | 10*
CCOCCOC(=O)c1[nH]c2c(c1C)C(=O)CC(c1ccc(N(C)C)cc1)C2 (stereo not drawn) | ? | -15% | 3% | -9% | -25% | ? | ?

Bioassay records deposited in PubChem BioAssay by National Center for Advancing Translational Sciences (NCATS).
